# Compound activity as filed in PubChem.
# NTR1 ag: activates human neurotensin receptor 1; hit rate 0.17% among 330,000; NTR1-U2OS beta-arrestin-GFP spot imaging, agonist mode; activation, % at 20 µM; AID 493036; P30989;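 active = activation at or above 40% of the spot to cytoplasm intensity ratio, with at least 20 cells analyzed; inconclusive = wells under 20 cells, flagged as cytotoxic or low count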
# GRK2 inh: inhibitors of human GRK2 displacing RNA aptamer | P25098 | AID 488847 | bead flow cytometry, FAM-aptamer displacement from GRK2 | hit rate 0.59% among 330,000 | inhibition of aptamer binding, % at 10 µM;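 active = inhibition of aptamer binding above 40%, roughly 3 SD of noise, on plates passing a quality check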;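 also: median bead fluorescence of bound FAM aptamer so fluorescent compounds give negative values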
# Target sequence (P25098 whole entry, looked up): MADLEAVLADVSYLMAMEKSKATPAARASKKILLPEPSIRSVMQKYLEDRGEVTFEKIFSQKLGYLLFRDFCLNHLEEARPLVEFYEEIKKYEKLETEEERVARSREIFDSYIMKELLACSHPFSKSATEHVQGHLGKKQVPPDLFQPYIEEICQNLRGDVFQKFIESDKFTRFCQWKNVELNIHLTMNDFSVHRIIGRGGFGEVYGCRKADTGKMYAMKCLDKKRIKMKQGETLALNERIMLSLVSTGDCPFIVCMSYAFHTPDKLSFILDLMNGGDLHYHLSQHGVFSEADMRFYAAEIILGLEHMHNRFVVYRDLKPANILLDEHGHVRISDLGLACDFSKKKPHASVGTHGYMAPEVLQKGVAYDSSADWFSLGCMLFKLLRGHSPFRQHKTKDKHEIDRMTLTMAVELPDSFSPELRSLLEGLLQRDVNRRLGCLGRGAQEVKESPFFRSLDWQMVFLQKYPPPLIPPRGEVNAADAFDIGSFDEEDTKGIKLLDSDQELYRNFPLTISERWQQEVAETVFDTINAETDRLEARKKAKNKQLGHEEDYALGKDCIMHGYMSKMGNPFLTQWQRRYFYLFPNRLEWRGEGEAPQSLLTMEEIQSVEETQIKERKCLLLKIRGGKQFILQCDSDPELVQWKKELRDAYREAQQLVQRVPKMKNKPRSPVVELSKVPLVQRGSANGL
# VLA-4 inh: inhibition in a human VLA-4 binding assay | P13612 | VLA-4 expressing cells, ligand binding flow cytometry | inhibition, % (about 7 µM as worked out from the volumes in the protocol) | hit rate 0.2% among 330,000 | AID 2557; in the data active = inhibition above about 50%
# B2AR ag: activates human beta-2 adrenergic receptor causing internalization | Am2.2-beta2AR cells, FAP receptor internalization, flow cytometry | AID 504454 | P07550 | response, % (concentration not given with the values) | hit rate 0.43% among 340,000;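 active = response above a set limit, near 3 SD of response in nonfluorescent compounds, cut at about 42% in these data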
# A1 inh: inhibitors of the anti-apoptotic protein A1, read as caspase activation; MEF A1-2A-BIM cells, Caspase-Glo 3/7 luminescence, 3 h; percent of clofoctol response, vehicle zero; AID 2462; hit rate 0.066% among 330,000; caspase activation, % (test concentration not listed);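 active = over half of replicate activation scores above 10%, or exactly half above 10 with the replicate mean above 10; inconclusive = replicate mean below 10 yet half the replicates above 10; inactive = over half of replicates below 10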
# VLA-4 allo CP: human VLA-4 allosteric modulation in cherry picked compounds. shares compounds with VLA-4 inh. U937 cells, HUTS-21 LIBS mAb binding, flow cytometry; LDV ligand present at threefold Kd. inhibition, % at 6.7 µM. hit rate 2% among 1,300. AID 2813; in the data active = inhibition above about 40%
# GRK2 inh confirm: confirmation of human GRK2 inhibitors displacing RNA aptamer | shares compounds with GRK2 inh | bead-bound GRK2, FAM-aptamer displacement, flow cytometry | aptamer displacement, % at 10 µM | hit rate 4% among 2,000;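 active = aptamer displacement above 40%, near three times the noise of non-fluorescent compounds, on plates passing quality checks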;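 also: negative values mostly reflect intrinsic compound fluorescence rather than true enhancement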
# Aptamer quench 1: quenches fluorescent RNA aptamer, GRK2 hit artifact. shares compounds with GRK2 inh. Fluorescent RNA aptamer beads, quenching, flow cytometry; active compounds read high. fluorescence change (kMESF span), kMESF (test concentration not listed). 110 tested, under 10 active. AID 504521;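 active = compounds whose bead fluorescence drops by more than 37 kMESF across the dose range, marking them as dye quenchers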
# Aptamer quench SP: aptamer fluorescence quenching in GRK2 counter-screen; shares compounds with GRK2 inh; Carboxyfluorescein RNA aptamer on beads, flow cytometry quenching; active compounds read low; fluorescence response (% of DMSO), % at 10 µM; 2,000 tested, under 10 active; AID 504580;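 active = compounds that quench the bead-bound fluorescent RNA probe, cutting fluorescence to under half of the solvent control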;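 also: counterscreen run without GRK2 so only probe quenching by compound is measured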
# GRK2 confirm 2: human GRK2 inhibition confirmation, cherry pick 2; inhibition of aptamer binding, % at 10 µM; bead-bound GRK2, FAM-aptamer displacement, flow cytometry; 360 tested, under 10 active; AID 504782; shares compounds with GRK2 inh;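 active = inhibition of aptamer binding above 40%, about triple the noise seen with nonglowing compounds, on plates passing quality control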;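 also: negative values mostly come from compounds that fluoresce themselves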
# FAM quench CP2: quenches fluorescent RNA aptamer, GRK2 hit artifact. carboxyfluorescein RNA aptamer beads, flow cytometry quenching; active compounds read low. AID 588494. shares compounds with GRK2 inh. fluorescence response vs DMSO, % at 10 µM. 360 tested, under 10 active;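 active = response vs DMSO under 50%, meaning signal dropped by over half, treated as fluorescence quencher; inconclusive = no clear call, values can overlap the other calls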;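 also: labelled aptamer on streptavidin beads without GRK2 as a quench counter-screen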
# B2AR ag CP1: agonists of human beta-2 adrenergic receptor | hit rate 25% among 1,100 | percent response (surface receptor), % at 10 µM | Am2.2-beta2AR cells, FAP surface receptor, flow cytometry; active compounds read low | shares compounds with B2AR ag;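 active = surface receptor percent response at or below 58%, roughly 3 SD from nonfluorescent compounds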
# B2AR FAP counter: counter-screen for beta-2AR agonists: fluorescence in Am2.2 cells; shares compounds with B2AR ag; FAP fluorogen flow cytometry, fluorescence counterscreen; active compounds read low; calls only at 10 µM; 1,100 tested, under 10 active; AID 588765;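 active = percent response below a set limit in fluorescence channel 1 and below 50% in channel 8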
# Hits are given with their value; n = inactive; u = inconclusive; x = not tested or not shown. Shown are actives, neighbours in structure and some others; about 1.3% of the full set was active somewhere.
SMILES,NTR1 ag,GRK2 inh,VLA-4 inh,B2AR ag,A1 inh,GRK2 inh confirm,Aptamer quench SP,others
COc1ccc(Cc2cc(NCc3ccccc3)c3ncn(C(C)C)c3c2)cc1,n,97,n,n,n,x,x,GRK2 confirm 2=n;FAM quench CP2=n
O=C(O)C1CCC(C(=O)O)SS1 (stereo unspecified),x,x,x,n,x,x,x,
CCCNC(=O)NC(=O)CSc1nnc(-c2ccncc2)n1CC,n,61,n,n,n,n,n,
CCN(C[C@H]1N[C@@](Cc2ccccc2)(C(=O)OC)[C@H]2C(=O)N(Cc3ccccc3)C(=O)[C@@H]12)S(=O)(=O)c1ccc(-c2ccccc2)cc1,n,n,n,n,n,x,x,VLA-4 allo CP=n
COc1ccccc1-c1nc2ccc(Cl)cc2c(=O)n1O,n,n,n,n,n,x,x,VLA-4 allo CP=n
COc1ccc(O)c(/C=N/NC(=O)c2cc(=O)[nH]c3ccccc23)c1,n,68,n,n,n,n,n,
O=C(CN1CCc2ccccc2C1)Nc1ccccc1C(F)(F)F,n,48,n,n,n,n,n,
O=C(CCc1nc2ccccc2s1)OCC(=O)c1ccccc1,n,n,n,n,n,x,x,VLA-4 allo CP=n
N#Cc1ccc(CNC(=O)N2CCOCC2)cc1,n,n,n,n,n,x,x,VLA-4 allo CP=n
O=C(COC(=O)Cc1ccc(F)cc1)NCc1ccco1,n,52.0,n,n,n,n,n,
Cc1cccc(N2CCN(C(=O)c3ccc(Cl)c(NC4=NC5CS(=O)(=O)CC5S4)c3)CC2C)c1 (stereo unspecified),n,n,n,n,n,x,x,VLA-4 allo CP=n
CC(=O)NN1C(=O)/C(=C2/Sc3ccccc3N2C)SC1=S,n,n,n,n,n,x,x,VLA-4 allo CP=n
O=C(Nc1ccccc1)N1CCCN(Cc2ccccc2F)C1,n,99,n,n,n,n,n,
CCCCc1nc2sc3c(c2c(=O)[nH]1)CCC3,n,58.0,n,n,n,n,n,
CN1CCN(CCCOc2ccc(-c3ccccc3)cc2)CC1,n,n,n,n,n,x,x,
Cc1c(C(=O)O)cccc1-n1c(C)cc(/C=N/NC(=O)c2cc3ccccc3o2)c1C,n,50,n,n,n,n,n,
Cc1csc(CN(C)C(=O)CC2C(=O)NCCN2Cc2ccc(F)c(F)c2)n1 (stereo unspecified),n,n,n,n,n,x,x,
CN(C)c1ccc(C(C(=O)NC2CCCC2)N(C(=O)c2ccco2)C2CC2)cc1 (stereo unspecified),n,n,n,n,n,x,x,
CCC(=O)c1cn(CC(=O)Nc2ccccc2F)c2ccccc12,n,n,n,n,n,x,x,VLA-4 allo CP=n
O=C(COC(=O)Cc1cccc(C(F)(F)F)c1)NCc1ccco1,n,57.0,n,n,x,n,n,
O=Cc1ccc(N2N=C(c3ccccc3)CC2c2ccccc2)cc1 (stereo unspecified),n,46,n,n,n,n,n,
COc1ccc(OC(=O)c2cnn(-c3ccccc3)c2C)cc1,n,44,n,n,n,n,n,
O=C(COc1ccc(S(=O)(=O)N2CCOCC2)cc1)Nc1ccccc1C(F)(F)F,n,n,n,n,n,x,x,B2AR ag CP1=n;B2AR FAP counter=n
Cc1nnc(SCC(=O)Nc2ccc(S(N)(=O)=O)cc2)n(N)c1=O,n,n,n,n,n,n,n,
CCCCCCCCNC(=O)/C(C#N)=C/c1ccc(SC)cc1,n,n,n,n,n,x,x,VLA-4 allo CP=n
SMILES,NTR1 ag,GRK2 inh,VLA-4 inh,B2AR ag,A1 inh,GRK2 inh confirm,Aptamer quench SP,others
Cc1cc(C)n(-c2nc(NC(C)C)nc(NC(C)C)n2)n1,n,n,57,n,n,x,x,VLA-4 allo CP=n;B2AR ag CP1=n;B2AR FAP counter=n
COc1ccc(Cn2c(=O)[nH]c3cc(C(=O)N4CCN(c5ccc(C(C)=O)cc5)CC4)ccc3c2=O)cc1,n,n,n,n,n,x,x,
CN(Cc1ccccc1)C(=O)CN(C)S(=O)(=O)c1ccc(F)cc1,n,n,n,n,n,x,x,VLA-4 allo CP=n
CNC(=O)c1ccsc1NC(=O)CCS(=O)(=O)c1ccc(Cl)cc1,n,n,n,n,n,x,x,
Cc1cccc(NC(=O)C2C3C=CC(C4CC34)C2C(=O)O)c1 (stereo unspecified),n,n,n,n,n,x,x,
CCNc1nc(NCC)nc(-n2nc(C)cc2C)n1,n,n,n,n,n,x,x,VLA-4 allo CP=n;B2AR ag CP1=n;B2AR FAP counter=n
Cc1c(NC(=O)COc2ncnc3c(Cl)cc(Cl)cc23)c(=O)n(-c2ccccc2)n1C,n,n,n,n,n,x,x,VLA-4 allo CP=n
COc1cccc(N2CCN(C(=O)c3cccc(NC4=NC5CS(=O)(=O)CC5S4)c3)CC2)c1 (stereo unspecified),n,n,n,n,n,x,x,VLA-4 allo CP=n
O=C(O)c1ccccc1C=NN1CCCCCC1,x,x,x,n,x,x,x,
O=C(c1ccc(Cl)c(NC2=NC3CS(=O)(=O)CC3S2)c1)N1CCN(c2ccccc2)CC1 (stereo unspecified),n,n,n,n,n,x,x,VLA-4 allo CP=n
C[C@H](NCCc1ccc(O)cc1)[C@H](O)c1ccc(O)cc1,n,n,52,n,n,x,x,VLA-4 allo CP=n;B2AR ag CP1=n;B2AR FAP counter=n
CC(OC(=O)c1ccc([N+](=O)[O-])s1)C(=O)NC1CCCCC1C (stereo unspecified),n,n,n,n,n,n,n,
CC1CCN(S(=O)(=O)c2ccc(C(=O)OC(C)C(=O)NC3CCCCC3C)cc2)CC1 (stereo unspecified),n,n,n,n,n,n,n,
c1ccc(CCn2c(SCc3ccccc3)nnc2-c2ccncc2)cc1,n,n,n,n,n,x,x,
Clc1ccccc1CN1CCc2sccc2C1,n,n,n,n,n,x,x,B2AR ag CP1=n;B2AR FAP counter=n
COc1ccc(C(=O)Nc2ccc(Nc3ccccc3)cc2)cc1OC,n,86,n,n,n,n,n,
COCCNC(=O)/C(C#N)=C/c1ccc(O)cc1,n,n,n,n,n,x,x,VLA-4 allo CP=n
COc1ccc(OC)c(S(=O)(=O)NCCS(=O)(=O)N2CCN(c3ccccc3)CC2)c1,n,n,n,n,n,x,x,
CCN1/C(=C/C(C)=C/c2sc3ccccc3[n+]2CC)Sc2ccccc21,n,100,x,n,n,99,n,Aptamer quench 1=n
Cc1ccc2nc(NC(=O)CSc3nc(=O)n(CCN(C)C)c4c3CCCC4)sc2c1,n,n,n,n,n,x,x,
